APOBEC3G inh: APOBEC3G DNA deaminase inhibitors, primary screen, biochemical, fluorescence, single-stranded DNA substrate, uHTS; DNA dC->dU-editing enzyme APOBEC-3G (Homo sapiens), Q9HC16; recombinant A3G, ssDNA deamination FAM/TAMRA fluorescence; inhibition, % at 20 µM; 0.28% of 330,000 active;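 active = inhibition of at least 40% at 20 µM, with no more than 30% in the related APOBEC3A deaminase screen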;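 also: plate controls were DMSO wells with A3G for no effect and wells lacking A3G enzyme for full effect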
Target sequence (Q9HC16 whole entry, looked up): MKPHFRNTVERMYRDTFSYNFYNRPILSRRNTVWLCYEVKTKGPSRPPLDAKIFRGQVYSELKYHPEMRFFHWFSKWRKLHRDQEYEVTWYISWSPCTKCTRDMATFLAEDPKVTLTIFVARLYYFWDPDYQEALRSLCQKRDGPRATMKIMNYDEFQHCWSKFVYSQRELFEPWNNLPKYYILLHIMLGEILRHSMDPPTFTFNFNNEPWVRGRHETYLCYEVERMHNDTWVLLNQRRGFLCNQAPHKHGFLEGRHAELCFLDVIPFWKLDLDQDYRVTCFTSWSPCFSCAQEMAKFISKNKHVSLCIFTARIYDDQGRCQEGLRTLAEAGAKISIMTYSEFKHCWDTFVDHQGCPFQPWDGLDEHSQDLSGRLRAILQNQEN
esBAF inh: Bmi1 luciferase reporter increase in mESCs, primary screen, esBAF inhibitor project, mouse ES cells, Bmi1 luciferase knock-in, single point; 24 h; 100% = twice the neutral-well signal; reporter increase, % at 12.5 µM; 2% of 350,000 active; in the data active = activation above about 40%;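 also: 0% = median of the plate's neutral control wells and 100% = double that signal; a rise in the Bmi1 reporter signal indicates esBAF inhibition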
Wnt act: Wnt/beta-catenin pathway activators, primary screen, cell-based, plate reader, single point; Wnt/beta-catenin reporter cell assay, activator; activation, % at 9.35 µM; 1.2% of 300,000 active; AID 743398, 2014; in the data active = activation above about 30%, passing the limit was not always enough;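 also: 0% = neutral control wells and 100% = positive control wells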
PHOSPHO1 inh: PubChem AID 1565. Phosphoethanolamine/phosphocholine phosphatase (Homo sapiens), Q8TCT1. recombinant PHOSPHO1, absorbance phosphatase assay. 1.1% of 290,000 active. inhibition, % at 13.3 µM; in the data active = inhibition above about 60%
Target sequence (Q8TCT1 whole entry, looked up): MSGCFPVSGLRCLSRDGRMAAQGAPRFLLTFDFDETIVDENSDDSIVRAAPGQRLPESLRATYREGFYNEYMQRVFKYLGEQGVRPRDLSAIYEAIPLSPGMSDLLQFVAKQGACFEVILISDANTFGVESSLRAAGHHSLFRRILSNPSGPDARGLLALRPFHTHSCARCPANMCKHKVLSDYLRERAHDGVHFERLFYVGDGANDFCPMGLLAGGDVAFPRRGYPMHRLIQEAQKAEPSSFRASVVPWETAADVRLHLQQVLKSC
APOBEC3A inh: APOBEC3A ssDNA deaminase inhibitors, primary screen, selectivity assay for APOBEC3G inhibitor project, biochemical, FAM/TAMRA oligo cleavage fluorescence | recombinant A3A, FAM/TAMRA ssDNA deamination fluorescence | inhibition, % at 20 µM | 0.41% of 330,000 active;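 active = at least 40% inhibition at 20 µM here, with at most 30% in a related deaminase screen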;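 also: plate controls were A3A with DMSO for no effect and wells lacking A3A enzyme for full effect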
MITF act: activators of MITF-driven TRPM1 promoter reporter, primary screen, cell-based, SK-MEL-5, luciferase, single point | SK-MEL-5 TRPM1-promoter luciferase, 24 h; % of positive control, neutral wells = 0 | activation, % at 12.5 µM | 0.75% of 300,000 active | AID 588334, 2011;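 active = mean activation of at least 80% with every replicate also reaching 80%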;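 also: 0% = neutral control wells and 100% = parthenolide positive control wells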
APOBEC3A confirm: APOBEC3A deaminase inhibitors, retest, confirmation, selectivity assay for APOBEC3G inhibitor project, biochemical, single concentration, fluorescence readout; shares compounds with APOBEC3A inh; recombinant A3A, ssDNA deaminase UDG fluorescence assay; inhibition, % at 20 µM; 63% of 1,400 active; AID 493151, 2011;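 active = inhibition reaching a set limit, 80% of the first screen's cutoff, at 20 µM in any replicate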;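 also: plate controls were DMSO wells with A3A for no effect and wells lacking A3A enzyme for full effect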
UDG ctr A3A: E. coli UDG inhibitors, confirmation, counter-screen for APOBEC3A inhibitor project, biochemical, single concentration, fluorescence, FAM/TAMRA oligo | shares compounds with APOBEC3A inh | UDG counterscreen, FAM/TAMRA uracil oligo fluorescence | inhibition, % at 20 µM | 1,000 tested, under 10 active; call rule not given here
* marks the source's active call; other numbers are inactive results. Compounds with a hit are over-represented: about 3.6% of the library has one in this group of screens.

Results for CCOc1ccc(N(CC(=O)N/N=C/c2ccc(OC(C)C)cc2)S(C)(=O)=O)cc1 ?
APOBEC3G inh: 9; esBAF inh: -8; Wnt act: 1; PHOSPHO1 inh: -12; APOBEC3A inh: 52*; MITF act: -6; APOBEC3A confirm: 26

What do the screens show for `CC(C)c1ccc(C2(C)NC(=O)N(CC(=O)N3CCN(C(=O)c4cccs4)CC3)C2=O)cc1` (stereo not drawn)?
APOBEC3G inh: -4; esBAF inh: 1; Wnt act: 0; APOBEC3A inh: 48*; MITF act: -10; APOBEC3A confirm: 6; UDG ctr A3A: 1

Results for O=C(c1cc([N+](=O)[O-])ccc1N1CCOCC1)N1CCN(c2ccc([N+](=O)[O-])cc2)CC1 ?
APOBEC3G inh: 6; Wnt act: -2; APOBEC3A inh: 56*; MITF act: 3; APOBEC3A confirm: 5

What do the screens show for `Cc1cc(/C=C2\SC(=O)N(C)C2=O)c(C)n1-c1ccc(S(N)(=O)=O)cc1`?
APOBEC3G inh: 16; esBAF inh: 8; Wnt act: 0; PHOSPHO1 inh: -16; APOBEC3A inh: 50*; MITF act: 36; APOBEC3A confirm: 63*; UDG ctr A3A: -1

Results for COc1ccc2c(c1)c(=O)oc1cc(OCC(=O)N3CCC(C)CC3)ccc12 ?
APOBEC3G inh: 28; esBAF inh: -7; PHOSPHO1 inh: 11; APOBEC3A inh: 54*; MITF act: 0; APOBEC3A confirm: 49*; UDG ctr A3A: -1

What do the screens show for `CC[n+]1ccc(/C=C2\Sc3ccccc3N2CCCS(=O)(=O)[O-])c2ccccc21`?
APOBEC3G inh: 24; esBAF inh: 9; Wnt act: -2; PHOSPHO1 inh: 19; APOBEC3A inh: 83*; MITF act: -6; APOBEC3A confirm: 92*; UDG ctr A3A: 4

Results for O=C(NCC[C@@H]1CC[C@H](NC(=O)C2CCC2)[C@H](CO)O1)c1cnccn1 ?
esBAF inh: -1

How did CC(=O)N1[C@@H]2c3cccc(=O)n3C[C@@H]2[C@@H](CO)[C@@H]1C(=O)NCc1ccccc1F do in these assays?
esBAF inh: -2

What do the screens show for `CC(=O)Nc1ccc(NC(=O)c2ccccc2F)cc1`?
APOBEC3G inh: -10; esBAF inh: 16; Wnt act: 20; PHOSPHO1 inh: 14; APOBEC3A inh: 0

What do the screens show for `COc1ccc(-c2cnc3c(c2)C(=O)N([C@@H](C)CO)C[C@@H](C)[C@@H](CN(C)C)O3)cc1`?
esBAF inh: -10

What do the screens show for `CCn1c(SCC(=O)NCc2ccccc2)nnc1C(CO)NC(=O)c1ccccc1` (stereo not drawn)?
APOBEC3G inh: 11; esBAF inh: -4; Wnt act: -1; PHOSPHO1 inh: -21; APOBEC3A inh: 69*; MITF act: -4; APOBEC3A confirm: 62*; UDG ctr A3A: -2

Results for CCN(CC)C(=O)c1ncn(C)c1C(=O)N(CC)CC ?
APOBEC3G inh: 28; esBAF inh: -5; Wnt act: -3; APOBEC3A inh: 51*; MITF act: 2; APOBEC3A confirm: 64*; UDG ctr A3A: -3

Results for COn1c(-c2ccccc2)nc2c1CCc1nonc1-2 ?
APOBEC3G inh: 0; esBAF inh: -3; PHOSPHO1 inh: 15; APOBEC3A inh: 54*; MITF act: -1; APOBEC3A confirm: -7; UDG ctr A3A: -2

What do the screens show for `COc1cc(-c2cc(=O)c3c(O)cc(O)cc3o2)cc(OC)c1OC`?
esBAF inh: -4; Wnt act: -2

What do the screens show for `COc1ccccc1OCCNC(=O)c1ccc(C(C)(C)C)cc1`?
APOBEC3G inh: -8; Wnt act: 0; APOBEC3A inh: -2

What do the screens show for `COc1ccc(-c2cc3ccc(OC(C)C(=O)O)cc3oc2=O)cc1` (stereo not drawn)?
APOBEC3G inh: -3; esBAF inh: -3; Wnt act: 5; APOBEC3A inh: -1; MITF act: 0

Results for CC(=O)Oc1ccc(/C=N/NC(=O)C2CCCN2S(=O)(=O)c2ccc(Cl)cc2)cc1 (stereo not drawn) ?
APOBEC3G inh: 16; esBAF inh: 3; PHOSPHO1 inh: 73*; APOBEC3A inh: 61*; MITF act: -3; APOBEC3A confirm: 71*; UDG ctr A3A: -4

How did COc1ccc2cc3cc(C(=O)NCCCN4CCc5ccccc5C4)sc3nc2c1 do in these assays?
APOBEC3G inh: -3; Wnt act: 15; PHOSPHO1 inh: -2; APOBEC3A inh: 2; MITF act: 64

What do the screens show for `Brc1ccc2[nH]c3c(c2c1)CCC3`?
APOBEC3G inh: -10; esBAF inh: -5; Wnt act: 1; PHOSPHO1 inh: 30; APOBEC3A inh: -5; MITF act: 4

How did O=C(NCc1ccco1)c1nc(-c2ccc(F)cc2)no1 do in these assays?
APOBEC3G inh: -9; Wnt act: 0; PHOSPHO1 inh: 23; APOBEC3A inh: 40*; MITF act: -1; APOBEC3A confirm: -3; UDG ctr A3A: -2

What do the screens show for `O=C(C[C@H]1C[C@H]2c3cc(NC(=O)CC4CC4)ccc3O[C@H]2[C@@H](CO)O1)NCc1cc(F)ccc1F`?
esBAF inh: 7

How did N#C/C(=C\c1cn(-c2ccccc2)nc1-c1cccnc1)c1nnc2n1CCCCC2 do in these assays?
APOBEC3G inh: -3; esBAF inh: -2; Wnt act: -5; PHOSPHO1 inh: 14; APOBEC3A inh: 43*; MITF act: 6; APOBEC3A confirm: -1; UDG ctr A3A: -2

What do the screens show for `O=C1C=C(Nc2ccccc2)C(=O)c2ccccc21`?
APOBEC3G inh: -8; esBAF inh: 5; Wnt act: 2; PHOSPHO1 inh: 7; APOBEC3A inh: 65*; MITF act: -48; APOBEC3A confirm: -1; UDG ctr A3A: 3

How did COc1ccc(S(=O)(=O)N(C)C[C@@H]2Oc3ccc(NC(=O)c4ccncc4)cc3CC(=O)N([C@H](C)CO)C[C@@H]2C)cc1 do in these assays?
esBAF inh: -7

Results for COc1cc(NS(=O)(=O)c2ccc(NC(=S)NC(=O)/C=C/c3ccco3)cc2)ncn1 ?
APOBEC3G inh: 23; esBAF inh: 4; Wnt act: -1; PHOSPHO1 inh: -74; APOBEC3A inh: 55*; MITF act: 1; APOBEC3A confirm: 73*; UDG ctr A3A: -4

Source: PubChem (several laboratories)
